# From PubChem BioAssay
# Sampled rows, rich in hits. Any-hit rate of the full collection: about 12%.
# G9a inh = inhibitors of human histone lysine methyltransferase G9a. G9a H3K9 monomethylation, AlphaScreen, 2 h. Potency, µM (highest dose often 102 µM), actives largely listed as inhibitors. 8.8% of 350,000 active. AID 504332; note: nearly all actives have a fitted effect of over 75% in size
#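 Step 1: enzyme (final 20 nM) with compound, 15 min RT. Step 2: substrate peptide 500 nM and SAM 20 uM, 2 h RT. Step 3: anti-H3K9me1 antibody and AlphaScreen beads, 10 min, then plate read.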
# HP1b chromo inh = HP1-beta chromodomain-methylated histone interaction inhibition. P83916. AlphaScreen HP1-beta / biotin-H3K9me3 peptide binding. Potency, µM (top dose mostly 114 µM), actives largely listed as inhibitors. 0.56% of 390,000 active; note: nearly all actives have a fitted effect of over 70% in size
#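 AlphaScreen: HP1-beta (50 nM) preformed 30 min with biotin-H3(1-18)K9me3 peptide (50 nM) in PBS pH 7.4, 0.01% Tween-20. Compound added for 30 min at RT, then streptavidin donor/nickel chelate acceptor beads (10 ug/mL) for 30 min.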
# JMJD2A Tudor = JMJD2A Tudor domain (human) inhibition; AlphaScreen JMJD2A-Tudor / H3K4me3 peptide binding; 4.4% of 390,000 active; Potency, µM (series often up to 114 µM), most hits filed as inhibitors; note: nearly all actives have a fitted effect of over 50% in size
# Target sequence (O75164 whole entry, looked up, the tested form may be a part): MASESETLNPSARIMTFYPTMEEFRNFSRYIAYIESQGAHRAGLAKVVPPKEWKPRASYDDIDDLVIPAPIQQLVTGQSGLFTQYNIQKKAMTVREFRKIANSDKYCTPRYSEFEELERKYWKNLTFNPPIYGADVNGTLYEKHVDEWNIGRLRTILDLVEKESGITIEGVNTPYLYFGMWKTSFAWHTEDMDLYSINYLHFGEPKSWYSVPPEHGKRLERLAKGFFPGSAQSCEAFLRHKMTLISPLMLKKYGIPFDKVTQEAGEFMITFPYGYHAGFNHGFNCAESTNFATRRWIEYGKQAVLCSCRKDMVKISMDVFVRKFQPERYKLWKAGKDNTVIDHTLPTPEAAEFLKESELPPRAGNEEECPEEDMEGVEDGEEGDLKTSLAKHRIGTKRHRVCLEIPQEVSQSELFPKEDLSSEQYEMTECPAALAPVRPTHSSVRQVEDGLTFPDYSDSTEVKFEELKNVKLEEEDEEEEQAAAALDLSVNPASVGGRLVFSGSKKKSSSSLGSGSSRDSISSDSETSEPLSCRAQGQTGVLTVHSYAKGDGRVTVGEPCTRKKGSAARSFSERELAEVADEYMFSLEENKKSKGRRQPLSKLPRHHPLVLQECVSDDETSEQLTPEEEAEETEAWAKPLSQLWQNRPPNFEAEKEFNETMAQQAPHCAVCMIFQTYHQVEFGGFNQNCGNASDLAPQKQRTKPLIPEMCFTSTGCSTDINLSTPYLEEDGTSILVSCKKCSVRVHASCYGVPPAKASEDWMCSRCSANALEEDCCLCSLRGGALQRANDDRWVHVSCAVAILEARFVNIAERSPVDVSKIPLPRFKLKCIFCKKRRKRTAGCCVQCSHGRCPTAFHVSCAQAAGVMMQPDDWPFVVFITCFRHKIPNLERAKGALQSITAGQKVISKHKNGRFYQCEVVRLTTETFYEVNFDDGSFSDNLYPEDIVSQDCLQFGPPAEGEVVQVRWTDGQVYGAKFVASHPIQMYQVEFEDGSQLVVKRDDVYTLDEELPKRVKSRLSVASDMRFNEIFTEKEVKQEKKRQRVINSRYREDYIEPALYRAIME
# BAZ2B inh = inhibitors of human BAZ2B bromodomain; Potency, µM (series often up to 114 µM), hits mostly inhibitors; Q9UIF8; 4.4% of 360,000 active; AlphaScreen BAZ2B-H3K14Ac peptide displacement; note: nearly all actives have a fitted effect of over 60% in size
#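 AlphaScreen displacement: compounds (up to 110uM) incubated 30 min at room temperature with a preformed 50 nM BAZ2B/50 nM biotinylated H3K14Ac peptide complex in PBS pH 7.4 with Tween-20. Donor and acceptor beads at 10 ug/mL final added, 20 min light-protected before reading.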
# L3MBTL1 block = L3MBTL1 (human) inhibition | AID 485360 | AlphaScreen L3MBTL1–H3K9me1 peptide binding | 0.66% of 230,000 active | Potency, µM (series often up to 57.1 µM), actives largely listed as inhibitors | Q9Y468; note: nearly all actives have a fitted effect of over 60% in size
#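 AlphaScreen assay: L3MBTL1 (50 nM final) was preincubated 30 min at room temperature with biotinylated H3(1-15)K9me1 peptide (75 nM final), then 30 min with library compounds; streptavidin donor and nickel chelate acceptor beads (10 ug/mL final) added, 30 min dark.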
# Sfp PPTase inh = inhibitors of Bacillus subtilis Sfp phosphopantetheinyl transferase | Biochemical Sfp PPTase activity, qHTS | Potency, µM, usual class: inhibitors | 3.5% of 310,000 active;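 note: the enzyme is Sfp with the accession as filed and its product quenches rhodamine fluorescence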
#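 Compounds were incubated with enzyme (final 15 nM) for 15 min at room temperature before substrate addition started the reaction. Fluorescence at 525 nm excitation, 598 nm emission was recorded immediately and after 30 minutes.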
# A number is an active result; 0 = inactive; ? = inconclusive; - = not tested or not shown; ! = not active in a repeat; [ ] = dose if it differs, or a comment. Calls come from the whole dose curve; as a rule, active = well fitted curve in the direction sought with a large enough effect; inconclusive = small, poorly fitted or top-dose-only effect, or another doubt; inactive = no such curve, though single readings can be large; an effect the other way counts as inactive or inconclusive.
SMILES,G9a inh,HP1b chromo inh,JMJD2A Tudor,BAZ2B inh,L3MBTL1 block,Sfp PPTase inh
O=C(NC(=O)c1c(F)cccc1F)Nc1ccc(Cl)cc1,-,-,-,-,-,0
Oc1ccccc1CN(CCc1ccccc1)Cc1ccccc1,0[0.501 µM],0,45µM,?,0[2.29 µM],?
O=C(Oc1ccccc1)N1CCC2(CCCN(Cc3nccs3)C2)CC1,0[12.7 µM],-,-,-,-,0
COC1C(O)C(C)O[C@@H](OC2CC[C@@]3(C)C4CC[C@]5(C)C(C6=CC(=O)OC6)CC[C@@]5(O)C4CC[C@@H]3C2)C1O (stereo partly drawn),-,-,-,-,-,0
Cc1cccc(N(CC(=O)NCCSc2ccc(Cl)cc2)S(=O)(=O)c2ccccc2)c1C,0,0,0,0,-,-
O=C1CC(N2CC=C(c3ccccc3)CC2)C(=O)N1c1ccc(F)cc1 (stereo not drawn),10µM,0,?,0,0,0
Cc1ccc(-c2cn3c(=S)[nH]nc3s2)cc1,1µM,70.8µM,0.708µM,79.4µM,0,35.5µM
Cn1cccc1/C=C1\C(=O)NC(=O)N(Cc2ccccc2)C1=O,?,?,?,50µM,-,0
CCN(CC1CCCN(CCc2cccc(OC)c2)C1)C(=O)c1ccc(COC)o1 (stereo not drawn),0,0,0,0,-,0
Cc1ccc(CN(Cc2ccccc2)C(=S)NCC(=O)N2CCC3(CC2)OCCO3)o1,50.1µM,0,0,?,0,0
COc1ccc(-c2noc(CN3C(=O)c4ccccc4C3=O)n2)cc1,?,0,0,0,0,0
S=c1[nH]nc(-c2cccs2)n1C1CCCCC1,-,0,6.3µM,0,0,?
CC[N+](C)(C)c1cccc(O)c1,0,0,0,0,0,0
CCCN(C/C=C\I)[C@@H]1CCc2ccc(O)cc2C1,-,-,-,-,-,0
Cc1cc(N2CCOCC2)ccc1/C=C1\C(=O)NC(=O)N(c2ccccc2)C1=O,0[12.7 µM],0,0,?,0,35µM
CCOC(=O)c1cn2nc(OP(=S)(OCC)OCC)cc2nc1C,20µM,0,0,0,0,0
CCNc1cc(N2CCN(C)CC2)ccc1[N+](=O)[O-],0,0,0,0,?,?
COc1ccc2c(c1OC)C(=O)OC2c1c(O)n(Cc2ccc(F)cc2)c(=O)[nH]c1=O (stereo not drawn),0[12.7 µM],0,79.4µM,?,-,0
COc1cccc(-n2c(/C=C/c3cccc(C)c3)nc3ccccc3c2=O)c1,0,0,0,0,-,-
COc1cc(OC)c(OC)cc1CNCCc1ccc(OC)c(OC)c1,?,?,3.2µM,?,0,0
O=C1NC(=O)C(=Cc2ccc(OCC(=O)N3CCOCC3)cc2)C(=O)N1,?,0,0,0,0,?
CCCCCn1c(=O)c(C(=O)Nc2ccccc2N)c(O)c2ccccc21,0,0,0,0,0,0
CC1=C2CC3C(CC=C4C[C@@H](O)CC[C@@]43C)[C@@H]2CC[C@]12O[C@@H]1C[C@H](C)CN[C@H]1[C@H]2C (stereo partly drawn),0,-,-,-,-,0
O=c1[nH]c(=O)n(Cc2ccc(F)cc2)c(O)c1C=NCc1cccnc1,0,0,0,0,0,0
CNC(=O)OCc1n(C)cc[n+]1C,6.31µM,0,0,?,0,0
SMILES,G9a inh,HP1b chromo inh,JMJD2A Tudor,BAZ2B inh,L3MBTL1 block,Sfp PPTase inh
Clc1ccc(CCC(Cn2ccnc2)Sc2c(Cl)cccc2Cl)cc1 (stereo not drawn),?,0,25µM,?,?,-
CC(C)CN1CCC2(CC1)CCN(S(C)(=O)=O)CC2,0[12.7 µM],-,-,-,-,0
CC1OC(O[C@H]2C[C@@H](O)[C@]3(CO)[C@@H]4C(CC[C@]3(O)C2)[C@@]2(O)CC[C@H](C3=CC(=O)OC3)[C@@]2(C)C[C@H]4O)C(O)C(O)C1O (stereo partly drawn),0,-,-,-,-,0
NC(CO)Cc1ccccc1 (stereo not drawn),0[2.33 µM],-,-,-,-,0
CN1CCN(c2ccc(N)cc2)CC1,13µM,0,?,?,-,0
Cc1ccc(N2C(=O)/C(=C/c3ccc(CN(CCC#N)S(C)(=O)=O)o3)C(=O)NC2=S)cc1C,8.9µM,-,-,40µM,?,22µM
CN1C(=O)[C@@H](NC(=O)c2cc3ccccc3[nH]2)N=C(c2ccccc2)c2ccccc21,0,-,-,-,-,0
CCN(CC)c1ccc(NC(=O)c2cccc(C)c2)cc1S(=O)(=O)Nc1ccccc1OC,3.55µM,?,?,0,0,12.6µM
O=C(COc1ccc2ccccc2c1)N1CCN(Cc2c[nH]c3ccccc23)CC1,?,?,8.91µM,50.1µM,0,0
CCOc1ccc(N2C(=O)NC(=O)/C(=C\c3ccccc3[N+](=O)[O-])C2=O)cc1,32µM,0,0,0,0,45µM
c1cc(CN2CCCC3(CCNCC3)C2)ccn1,0[12.7 µM],-,-,-,-,0
CN(C)c1c([N+](=O)[O-])cc(N2C(=O)C=CC2=O)cc1[N+](=O)[O-],-,14.1µM,8.91µM,-,-,-
O=C(O)C1Cc2ccccc2N2CCCC12 (stereo not drawn),39.8µM,0,0,0,-,0
O=CN1CC2CC(C1)c1cccc(=O)n1C2 (stereo not drawn),-,-,-,-,-,0
CC(C)C(OC(=O)c1ccco1)C(=O)NCc1ccco1 (stereo not drawn),0,?,79µM,0,-,0
CCOC(=O)N(c1ccccc1)P1(=S)OCC(C)O1 (stereo not drawn),0,0,0,0,0,0
COc1ccc(CCNCc2ccccc2F)cc1,0,0,20µM,45µM,-,0
CCC(=O)Nc1ccc(N2CCN(CC)CC2)c(Cl)c1,79µM,0,0,?,0,0
CCCCn1c(O)c(C(C)=NCCN2CCOCC2)c(=O)[nH]c1=O,22µM,0,0,0,-,0
COCCN1C(=O)NC(=O)/C(=C\c2ccc(Br)cc2)C1=O,45µM,0,?,0,0,50µM
COc1ccc(N2CCN(c3ncnc4c3nc3n4CCCCC3)CC2)cc1,11.2µM,0,?,?,-,-
COc1ccc(C=C2C(=O)NC(=S)NC2=O)cc1,-,?,89µM,-,-,-
CC1(C)CC2CC(C)(CN2S(=O)(=O)c2cccc(C(=O)OCC(=O)NC(N)=O)c2)C1 (stereo not drawn),0[0.501 µM],0,0,0,0,-
O=C(O)c1sccc1Oc1ccc(F)cc1[N+](=O)[O-],35.5µM,0,0,?,-,0
COc1ccc2[nH]cc(CCN(C)C)c2c1,56µM!,0,0,0,?,0
CCN(CC)C(=O)c1ccc(NC(=O)c2cccc(S(=O)(=O)N3CCN(Cc4ccccc4)CC3)c2)cc1,0[12.7 µM],0,0,0,0,-
O=C1NC(=S)NC(=O)C1=Cc1ccc(OCc2ccccc2)cc1,-,0,79µM,-,-,-
CC(C)(C)N1C(=O)NC(=O)/C(=C\c2ccc3c(c2)CCN3CCCCl)C1=O,40µM,?,40µM,?,-,?
